TDP1 cell noCPT: qHTS for Inhibitors of human tyrosyl-DNA phosphodiesterase 1 (TDP1): qHTS in cells in absence of CPT; DT40 Tdp1-/- hTDP1 cells, no CPT, ATP luminescence, 48 h; Potency, µM (series often up to 46.2 µM), inactives show at the top dose activity change, negative = growth inhibition, hits mostly inhibitors; hit rate 15% among 420,000; AID 686978, 2013; further: potency means the concentration at half of the fitted maximal effect; on the % scale 0 is the no-effect control and ±100 the full control effect; nearly all actives have a fitted effect of over 55% in size
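Camptothecin absent (DMSO only). Human TDP1-complemented DT40 knockout cells, 400 cells/well, 37 °C for minimum 48 hr; ATP measured via CellTiter-Glo, 30 min dark incubation, luminescence.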
IL1B secr inh: inflammasome signaling inhibition, IL-1 beta readout; hit rate 4.7% among 360,000; THP-1 LPS/ATP IL-1B secretion, AlphaLISA, 16 h; hits give low values; activity change, % at 57.5 µM; AID 743279; in the data active means activity change below about -50%; inconclusive means mostly about -30% to -49%; further: on the % scale 0 is the no-effect control and ±100 the full control effect
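THP-1 cells pretreated 1 hr with compounds (up to 57.5 uM final), then stimulated with LPS (250 ng/mL final) plus ATP (1.25 mM final); secreted IL-1B measured by AlphaLISA after 16 hr, decreased signal indicating inhibition.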
TDP1 inh: TDP1 (human) enzyme inhibition; Potency, µM (titrated, usually from 130 µM), inactives show at the top dose activity change, negative = inhibition, hits mostly inhibitors; hit rate 0.28% among 350,000; recombinant TDP1, AlphaScreen DNA substrate cleavage; further: potency means the concentration at half of the fitted maximal effect; on the % scale 0 is the no-effect control and ±100 the full control effect; nearly all actives have a fitted effect of over 40% in size
Target sequence (Q9NUW8 whole entry, looked up): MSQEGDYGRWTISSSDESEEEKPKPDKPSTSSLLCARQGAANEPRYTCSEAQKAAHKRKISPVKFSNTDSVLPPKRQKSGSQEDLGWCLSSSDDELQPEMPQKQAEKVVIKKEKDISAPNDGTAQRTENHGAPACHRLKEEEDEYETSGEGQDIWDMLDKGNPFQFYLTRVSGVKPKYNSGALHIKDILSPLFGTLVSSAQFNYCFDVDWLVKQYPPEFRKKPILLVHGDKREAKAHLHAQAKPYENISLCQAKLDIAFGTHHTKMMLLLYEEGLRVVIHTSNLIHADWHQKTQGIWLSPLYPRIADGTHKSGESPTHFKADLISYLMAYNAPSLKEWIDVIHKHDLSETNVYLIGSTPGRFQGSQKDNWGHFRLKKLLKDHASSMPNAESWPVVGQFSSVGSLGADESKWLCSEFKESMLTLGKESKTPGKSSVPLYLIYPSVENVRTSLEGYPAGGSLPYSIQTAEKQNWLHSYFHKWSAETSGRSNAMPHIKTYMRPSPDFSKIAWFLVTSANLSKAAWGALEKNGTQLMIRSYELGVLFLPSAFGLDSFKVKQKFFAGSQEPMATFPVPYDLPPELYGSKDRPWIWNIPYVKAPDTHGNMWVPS
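Steps: enzyme plus compound, 15 min RT; add biotin/phosphotyrosine-FITC oligonucleotide (15 nM final), react 5 min; add donor/acceptor beads (10 ug/ml final), 10 min; read AlphaScreen. Tdp1 at 1 nM final.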
TDP1 cell CPT: growth inhibition of DT40 Tdp1-/-;hTDP1 cells with camptothecin (screen for TDP1 inhibitors); Potency, µM (titrated, usually from 46.2 µM), without a hit: top-dose activity change, negative = growth inhibition, hits mostly inhibitors; AID 686979; hit rate 12% among 420,000; chicken DT40 Tdp1-/-;hTDP1 cells + 20 nM CPT, ATP luminescence, 48 h; further: potency means the concentration at half of the fitted maximal effect; on the % scale 0 is the no-effect control and ±100 the full control effect; nearly all actives have a fitted effect of over 55% in size
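Chicken DT40 Tdp1-/- cells complemented with human TDP1, 400 cells/well, exposed to compounds plus 20 nM camptothecin for at least 48 h at 37 C; viability read as ATP content by CellTiter-Glo luminescence.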
TGFb inhibitor: blocks TGF-b signaling | HepG2 CAGA-GFP TGF-b/SMAD3 reporter, GFP fluorescence, 18 h; TGF-beta stimulated, 500 pg/mL final | Potency, µM (top dose mostly 46.1 µM), inactives show at the top dose activity, negative = inhibition, hits mostly inhibitors | hit rate 1.2% among 410,000 | AID 588855; further: potency means the concentration at half of the fitted maximal effect; on the % scale 0 is the no-effect control and ±100 the full control effect; nearly all actives have a fitted effect of over 65% in size
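Smad-responsive CAGA-GFP expression was quantified in HEPG2 cells exposed to compounds and 500 pg/mL final TGF-beta for 18 h at 37 degrees C; unstimulated wells defined full inhibition.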
HepG2 tox: counter-screen for TGF-b inhibitors: cytotoxicity in HepG2 cells; HepG2 CAGA-GFP viability, ATP luminescence, 18 h; AID 588856; Potency, µM (top dose mostly 46.1 µM), inactives show at the top dose activity change, negative = cytotoxicity, usual class: cytotoxic; hit rate 0.76% among 410,000; further: potency means the concentration at half of the fitted maximal effect
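HepG2 CAGA-GFP cells (1000/well, DMEM with 1% FBS) received compound, then TGF-beta at 500 pg/mL final, and were incubated 18 hours at 37 degrees C. Viability was read by CellTiter-Glo luminescence. Media-only wells were set as complete cell-killing and DMSO as no toxicity.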
* = called active by the depositor; ? = inconclusive; . = no result given; [ ] = another dose, or the depositor's remark. Only some compounds are listed: those with a hit (about 18% of all), similar ones and a draw of the others. Unless noted, the call rests on the fitted dose curve; in most records, active means well fitted curve in the direction sought with a large enough effect; inconclusive means small, poorly fitted or top-dose-only effect, or another doubt; inactive means no such curve, though single readings can be large; an effect the other way counts as inactive or inconclusive.

SMILES | TDP1 cell noCPT | IL1B secr inh | TDP1 inh | TDP1 cell CPT | TGFb inhibitor | HepG2 tox
CCc1ccc(S(=O)(=O)Nc2ccc(-c3ccc(N4CCCCCC4)nn3)cc2)cc1 | -6.6% | . | -0.6% | -10.7% | -4.9% | 2.5%
Cc1noc(/C=C/c2ccccc2F)c1S(=O)(=O)N1CCC(C(=O)N2CCN(C)CC2)CC1 | ? | 0.0 | 3.7% | ? | -29.2% | -24.1%
COc1cc(C(=O)N(C)C2CCCN(Cc3ccccc3F)C2)cc(OC)c1OC (stereo not given) | -8.2% | 14.5 | . | -20.5% | -5.9% | -0.1%
CCC(C(=O)Nc1cc(C)cc(C)n1)c1ccccc1 (stereo not given) | ? | . | . | -22.5% | 2.9% | -4.3%
Clc1ccc(N2CCN(Cc3nnc(-c4ccc5c(c4)OCO5)o3)CC2)cc1 | 18.4µM* | . | 0.0% | ? | -21.9% | -16.0%
O=C(CCS(=O)(=O)c1ccccc1)Nc1ccccn1 | -2.8% | 18.0 | 0.7%[0.0935 µM] | -2.6% | 6.4% | -8.6%
COc1ccc(-c2c[n+]3c4n2CCCCC4=C(c2ccc(Br)cc2)C3)cc1 | 10.3µM* | -98.4* | 13.7% | 6.51µM* | ? | -34.1%
O=C(Cc1cccc(NC(=O)C2CCN(C(=O)C3CCCCC3)CC2)c1)Nc1cccc(C(=O)N2CCCCC2)c1 | -13.8% | 0.8 | . | -2.0% | -25.5% | -70.1%
COc1ccc(C(=O)NC(C)CCc2ccccc2)c(O)c1 (stereo not given) | ? | -54.7* | . | ? | ? | -6.1%
Oc1oc(-c2ccccc2)nc1C=Nc1cccc2ccccc12 | 15.8µM* | 13.0 | ? | ? | -18.1% | -35.9%
COc1ccc(-c2csc(C(O)(c3ccccc3)C(F)(F)F)n2)cc1 (stereo not given) | ? | 27.8 | . | ? | ? | -77.8%
CCc1nnc(NC(=O)CSc2nc3ccccc3o2)s1 | -11.2% | -2.8 | -4.0% | -1.9% | 5.5% | 1.3%
O=C(COc1ccc(S(=O)(=O)N2CCCC2)cc1)N1CCCC1 | 9.1% | 22.2 | . | -9.7% | 3.1% | -1.9%
COc1ccccc1CNC(=O)CN(C)S(=O)(=O)c1ccc2c(c1)n(C)c(=O)c(=O)n2C | 10.6% | 7.8 | 3.1% | -2.4% | 4.6% | 2.2%
C[C@@H]1CN([C@H](C)CO)C(=O)CCCn2nncc2CO[C@H]1CN(C)Cc1ccc2c(c1)OCO2 | -6.3% | 27.5 | . | 11.5% | 8.8% | 5.1%
O=C(COc1ccc([N+](=O)[O-])cc1)Nc1ccc(CN2CCOCC2)cc1 | 20.6µM* | 11.2 | 1.8% | ? | -1.6% | -10.7%
CCOc1ccc(-c2nc(CSCC(=O)NCCc3ccccc3)c(C)o2)cc1 | 18.4µM* | . | 4.7% | ? | ? | -17.0%
O=C(Nc1cccc(Cl)c1)c1cc(S(=O)(=O)N2CCCc3ccccc32)ccc1F | 4.11µM* | . | 5.2% | 10.3µM* | ? | -23.2%
Cc1ccc(-c2nc(CSCC(=O)NCCN3CCN(Cc4ccccc4)CC3)c(C)o2)cc1 | 20.6µM* | -26.8 | 2.0% | ? | 0.0% | -22.9%
Cc1ccc(C(=O)N2CCCC(N3CCN(c4cccc(C(F)(F)F)c4)CC3)C2)s1 (stereo not given) | 6.51µM* | -9.5 | 4.0% | 1.3µM* | 11.2µM* | -44.5%
O=C(Nc1ncc(S(=O)(=O)c2ccc([N+](=O)[O-])cc2)s1)c1cccnc1 | 18.4µM* | ? | 7.7% | 5.8µM* | ? | -37.1%
CCCN(C(=O)c1cc(Cl)nc2ccccc12)c1c(N)n(Cc2ccccc2)c(=O)[nH]c1=O | 18.3% | 5.8 | -0.3% | -1.3% | -4.4% | 7.4%
Cc1ccc2nccc(C(=O)N3CCCC(Nc4ccc(C)c(C)c4)C3)c2c1 (stereo not given) | ? | 2.5 | 8.0% | ? | 2.9% | 0.2%
CC1CCCCN1CC(=O)c1c(N)n(Cc2ccccc2)c(=O)n(C)c1=O (stereo not given) | -12.1% | 14.5 | -2.7% | 0.7% | 0.5% | -15.7%
Cc1cc(/C=C2/NC(=O)NC2=O)c(C)n1-c1ccc(N2CCOCC2)cc1 | ? | 0.0 | 2.7% | ? | -23.8% | 24.3%
SMILES | TDP1 cell noCPT | IL1B secr inh | TDP1 inh | TDP1 cell CPT | TGFb inhibitor | HepG2 tox
COc1ccc2c(c1[N+](=O)[O-])CCC/C2=N/OC(=O)c1cccc2ccccc12 | ? | 19.6 | -1.0% | ? | -2.3% | -7.8%
CCCc1c(C(=O)N/N=C(\C)c2cc(C)sc2C)nnn1-c1nonc1N | 18.4µM* | -19.2 | . | ? | -0.6% | -3.1%
O=C(COC(=O)c1cc(S(=O)(=O)N2CCCCC2)ccc1N1CCOCC1)c1ccccc1 | ? | -2.0 | 0.3% | ? | -42.9% | 1.8%
CCOc1ccc(Nc2oc(-c3ccc(Cl)cc3)nc2C#N)cc1 | 4.11µM* | -9.2 | 4.1% | ? | -5.4% | -26.2%
C[C@H]1CN([C@@H](C)CO)C(=O)c2cccc(NC(=O)Nc3ccc(C(F)(F)F)cc3)c2O[C@@H]1CN(C)S(=O)(=O)c1ccccc1 | 20.6µM* | -4.2 | 3.2% | ? | ? | -58.3%
COc1ccc(-c2nc3cnc(Oc4cccc(Cl)c4)nc3n(CCC#N)c2=O)cc1 | -10.9% | . | . | ? | . | .
CC1(C(=O)NS(=O)(=O)C2CC2)CCN(C(=O)c2ccc3ccccc3n2)C1 (stereo not given) | 7.0% | 12.6 | . | -6.6% | -4.3% | -14.6%
CCOC(=O)c1[nH]c(C)c(C(=O)N2CCc3ccccc32)c1C | 0.92µM* | 108.3 | 5.2% | 0.82µM* | ? | -32.2%
NCCOc1ccc(C2CCCCC2)cc1 | ? | -186.2* | 4.9% | 13µM* | ? | -52.3%
COc1ccccc1CNc1cc(-c2ccccc2C)ncn1 | 4.11µM* | . | . | 4.11µM* | . | .

High-throughput results from PubChem.
